Results from ChEMBL document CHEMBL4513216, “Probing the Open Global Health Chemical Diversity Library for Multistage-Active Starting Points for Next-Generation Antimalarials” (ACS Infect Dis, 2020).
Hit rate of the full screen: of about 68,000 compounds, about 2,700 (4%) showed an effect of 50% or more. Only a selection was taken, and strong results are over-represented in it overall.

tested on: Plasmodium berghei; test: Screen against P. berghei liver stage (PbLuc), transformed with Luciferase, at 2uM; format: functional, HepG2; conditions: tested at 2 uM

Structure (SMILES) | INHIBITION [%]
CCc1cc(NCc2cccnc2N2CCCCC2)n2ncnc2n1 | 64.9
O=C(Cc1ccccc1Cl)Nc1cnn(C2CCOC2)c1 (stereo unspecified) | 2.49
CC(C)Nc1cc(N2CCC(n3cc(CCO)nn3)CC2)ncn1 | 69.71
Cc1nnc2ccc(OCCNS(C)(=O)=O)nn12 | -26.08
CC(C)NC(=O)CNC(C)c1c(F)cccc1Cl (stereo unspecified) | 5.34
CC(NC(=O)CCCn1cnc2ccccc2c1=O)c1ncn[nH]1 (stereo unspecified) | 22.27
CSCCCNc1ncnc2cccc(F)c12 | 28.79
CCn1c(CC2CCN(S(=O)(=O)Cc3ccccc3)CC2)nn(C)c1=O | 22.09
Cc1nc2sccn2c1C(=O)N1CCc2c(nc(N)[nH]c2=O)C1 | -14.71
O=C(NCCNc1cnccn1)N1CCCC1 | -12.31
COc1ccc2nnc(CCC(=O)Nc3nc4c(s3)CCC4)n2n1 | 58.29
Cc1ccc(CC(=O)N2Cc3nccn3CC(Cn3cccn3)C2)cc1 (stereo unspecified) | -8.05
CCc1ccc(CN(C)Cc2nc(-c3cnccn3)no2)nc1 | -16.76
CC(C)c1nnc2sc(CC3CN(Cc4ccccc4)CCO3)nn12 (stereo unspecified) | 23.33
CC(=O)N1CCC2(CCN(S(=O)(=O)c3ccccc3)CC2)C1 | 11.18
c1ccc(CCNC2CCc3ncnn3C2)nc1 (stereo unspecified) | -56.99
Cc1cnn(CCNCc2c(C(C)C)nn(C)c2Cl)c1 | 31.81
Cc1ccc(-n2cnnn2)cc1NCC(=O)Nc1cc(F)ccc1F | 19.95
O=C(C1CCCCC1)N1CCC2(CC1)CNCc1ccccc12 | 31.27
CCOC(=O)N1CCN(c2nc(NC3CC3)c3ccccc3n2)CC1 | 27.85
COc1ccnc(N2C[C@H]3CC[C@@H](C2)N(CC2CCC2)C3=O)n1 | -24.7
CC(C)N1CCCn2nc(C(=O)NCCc3ccccn3)cc2C1 | -31.6

Structure (SMILES) | INHIBITION [%]
Cc1nnc(CN2CCOC(c3ccc(Cl)c(Cl)c3)C2)o1 (stereo unspecified) | 38.67
Cc1cc(C(F)(F)F)nc(CNc2cc(C)nc3cc(C)nn23)n1 | -15.4
COc1cccc(C2c3c(n[nH]c3C)N=C3COC(=O)C32)c1O (stereo unspecified) | 63.46
CN(C)[C@@H]1CN(C(=O)COc2cccc(F)c2)C[C@H]1O | -0.83
O=c1cc(Cn2ccnc2)nc2n1CCCN(Cc1ccco1)C2 | -0.18
O=C(N[C@]12CC1CN(C(=O)c1ccco1)C2)c1ccoc1 (stereo partly specified) | 14.47
N#CCCN(CC1CCOC1)Cn1ccc(-c2cccs2)n1 (stereo unspecified) | -42.48
Cc1nc(C)n(CC2CCCN(CCOc3ccc(F)cc3)C2)n1 (stereo unspecified) | -23.18
COCC(=O)N1C[C@H]2CNC[C@@]2(C(=O)NCc2cc(C)n[nH]2)C1 | 40.51
Cc1cc(C)n(CC(=O)N2C[C@H]3CC[C@@H](C2)N(CC2CCC2)C3)c(=O)n1 | 41.07
CN(C)c1nc2c(c(=O)[nH]1)CCN(C(=O)c1cccc3nccnc13)C2 | -16.93
Cn1c(SCC2OCCc3ccccc32)n[nH]c1=O (stereo unspecified) | 54.53
CCc1[nH]ncc1C(=O)N1CCCC(n2nc(C)nc2C)C1 (stereo unspecified) | 54.85
N#CC1(NC(=O)COC(=O)Cc2cc(Cl)c3c(c2)OCCO3)CCCC1 | 17.14
Cc1csc(NC(=O)CN(C)CC2CCCN2c2cccnn2)n1 (stereo unspecified) | 9.17
COC(=O)c1cc(C2CC2)nc2c(Cl)cnn12 | 70.37
Cc1cccc(C2(O)CCN(Cc3ccccc3N3CCCC3)CC2)c1 | 4.06
Cn1nc(Cn2cccc2)c2c1CN(Cc1ccoc1)C2 | 50.32
O=C(c1ccc[nH]1)N1CCc2ccc(S(=O)(=O)N3CCOCC3)cc2C1 | -19.95
Cn1nc(C2CC2)c2c1NC(=O)CC2c1cc(CN2CCCC2)cs1 (stereo unspecified) | 73.26
CSCCc1n[nH]c2c1CN(S(=O)(=O)c1c(C)nn(C)c1C)CC2 | 59.8
CCc1nnc2n1CCN(C(=O)c1ccc(C(F)(F)F)nc1C)C2 | -41.59

Structure (SMILES) | INHIBITION [%]
CCN(CC)C1CCN(C(=O)NCc2nncn2CC)CC1 | 55.52
CC(C)CCc1nc(CNCC2CCCN2c2cccnn2)cs1 (stereo unspecified) | 15.47
Cc1nc(NCCO)cc(C(C)Cn2nc(C)c(C)c2C)n1 (stereo unspecified) | -16.2
O=C1[C@@H]2CC[C@@H](CN(c3ncnc4ccsc34)C2)N1CC1CC1 | 62.51
CCOc1ccc(S(=O)(=O)N(CCOC)Cc2ccncc2)cc1F | 60.35
COc1ccc(SC(C)C(=O)N2CCC(C(N)=O)CC2)cc1 (stereo unspecified) | -12.36
CCN1CCc2c(sc3c2C(=O)NC(C=Cc2ccccc2)N3)C1 (stereo unspecified) | -18.77
Cc1cnn(C2CCCN(C(=O)c3cn(-c4ccccc4)nc3C)C2)c1 (stereo unspecified) | 86.75
N#Cc1ccc(SCCC(=O)O)cc1 | 1.8
CCc1ccc(S(=O)(=O)N2CCCn3ncnc32)s1 | 13.38
CCN1CCN(C)C2(CCN(Cc3ccsc3)CC2)C1=O | 38.64
COCCN(Cc1nc2c(cnn2C)c(=O)[nH]1)C(C)c1ccccc1 (stereo unspecified) | 68.24
Cc1nc2ccc(Cl)cn2c1CN1CCN(S(=O)(=O)N2CCCC2)CC1 | -21.9
COc1c(C2CCCN2Cc2nnc(C3CC3)n2C)c(C)nn1C (stereo unspecified) | 28.1
CO[C@H]1CCN(C(=O)c2ccsc2)[C@@H]2CN(CC3CC3)C[C@H]12 | -1.45
CCNc1cc2c(nn1)CCN(C(=O)C(C)c1c(C)noc1C)C2 (stereo unspecified) | -45.83
CN(CCc1ccccn1)C(=O)c1cn2c(n1)CNCC2 | 25.55
CN(C)Cc1nnc(C2CCCN(c3nccc4ccccc34)C2)n1C (stereo unspecified) | 63.01
O=C(Cc1ccc2c(c1)CCO2)N1CCN(c2nccs2)CC1 | -11.34
CCn1c(C)nnc1CN(C)C1CCN(Cc2sc(C)nc2C)C1 (stereo unspecified) | 65.3
Cn1cccc1CN1CCC2(CCCN(C(=O)c3cnccn3)C2)C1 (stereo unspecified) | -30.12
Cn1cc2c(n1)C(CNC1CCOCC1)OCC2 (stereo unspecified) | -10.78

Structure (SMILES) | INHIBITION [%]
CC(=O)N[C@@H]1CN(C(=O)c2csc(C(C)C)n2)C[C@H]1C(C)C | 3.62
O=C1CC(c2cccs2)c2snc(C(=O)O)c2N1 (stereo unspecified) | -4.4
Cc1cnn(C2CCCN(C(=O)c3ccccc3-n3cnnn3)C2)c1 (stereo unspecified) | -31.16
CN(CC1CCCO1)C1CCN(CCc2ccccn2)CC1 (stereo unspecified) | 14.82
CC(C)(C)n1nnnc1CN(Cc1ccccc1)Cc1ccc(Cl)cc1 | 8.33
COc1ccc(NC(C)=O)cc1OCc1cccnc1 | 5.44
NC(=O)NCCC(=O)N1CCC(c2cc(Cc3ccccc3)n[nH]2)CC1 | 42.27
Cc1ccc(-n2ncc(C(=O)N(C)C3CCN(C)CC3)c2N)cc1C | -11.1
Cc1csc(CCNC(=O)c2cc3c(nc2O)CCC(C)C3)n1 (stereo unspecified) | -46.57
COc1ccc(Cl)cc1NCC(=O)NCCNc1cnccn1 | 55.7
O=C(NCCCc1ccco1)c1ccc(N2CCOCC2)cc1 | -89.85
CC(COCC(F)(F)F)NC(=O)c1ccc(-c2ccco2)[nH]c1=O (stereo unspecified) | 69.67
CC(C)OCCCNC(=O)C1CCC(=O)N(C2CCCC2)C1 (stereo unspecified) | 68.61
c1cnnc(N2CCCC(NCc3ccc(-n4cncn4)cc3)C2)c1 (stereo unspecified) | 32.79
COC(=O)c1cccc(C(=O)N(C)Cc2ccsc2)c1 | -21.49
Cc1n[nH]c(C)c1NC(=O)C1CCCN(C(=O)NCC(C)C)C1 (stereo unspecified) | 52.95
O=C([C@H]1COC[C@H]2CN(C3CCCC3)C[C@H]21)N1CCCO1 | 0.13
O=C(O)c1cc(-c2cc[nH]n2)cc(S(=O)(=O)N2CCCCCC2)c1 | 23.17
CNC(=O)[C@@H](C1CCCCC1)N1CCC[C@H]1C(=O)N(C)CCN(C)C | 27.65
c1ccc(COc2ccccc2CNC2CCc3ncnn3C2)cc1 (stereo unspecified) | 11.95
Cc1nc(N2C[C@@H](CN3CCCCC3)[C@@H](CO)C2)c2sccc2n1 | -38.35
COC[C@H]1CC[C@H]2[C@H](CCN2C(=O)c2ccncc2F)O1 | 39.51

Structure (SMILES) | INHIBITION [%]
Cc1cnc(C(=O)N2CCc3c(nc(-c4ccncc4)[nH]c3=O)C2)cn1 | 10.63
c1cncc(COCc2nnc3n2CCN(Cc2cccs2)C3)c1 | 29.95
Cc1nc(CN2CCCC(NCCCc3ccccc3)C2)no1 (stereo unspecified) | -6.4
CN1CCN(C(=O)c2cnn(-c3ccccc3Cl)c2)CC1 | -1.02
CC(C)c1cc(NCC(O)c2ccc(F)cc2)n2nccc2n1 (stereo unspecified) | -25.05
COC(=O)CNC(=O)CSCc1nc(O)c2cc(C(C)C)sc2n1 | 5.36
Cn1c(C2CCCN2C(=O)CN2CSCC2=O)nc2ccccc21 (stereo unspecified) | -73.81
Cc1nccn1-c1ccccc1CNC(=O)c1cn(CCN)nn1 | -27.6
Cc1nc(CN2CCCCC2CCc2ccc(O)cc2)co1 (stereo unspecified) | 0.58
CNCC[C@H]1CC(C)(C)Oc2ccc(C)cc21 | -7.01
O=c1c(Cc2ccccc2)c(O)ccn1CCc1ccccc1 | 44.59
Cc1noc(C(C)C)c1C(=O)NCCCN1CCC(C)CC1 | -15.34
Cc1ccc(-c2cc(C)nc(C3CCCN3S(C)(=O)=O)n2)cc1 (stereo unspecified) | 16.87
CO[C@@H]1CCN(S(=O)(=O)c2cn(C)cn2)[C@H]1Cc1ccccc1 | 4.38
Cc1cccc(N2CCC3(CCCN3Cc3cnn(C)c3C)CC2)n1 | 11.33
CC1(C)Oc2ccc(NC(=O)c3ccc(=O)[nH]n3)cc2O1 | 10.43
CCN(CC)S(=O)(=O)CC(=O)N1CCc2ccc(C)cc21 | -13.17
Cc1nc(CN2CCN(S(=O)(=O)N3CCCCC3)CC2)oc1C | 54.44
